Data reported in PubChem BioAssay (NCATS).
Several values for one entry are separate records, joined by “and”; a condition that tells them apart may be missing. Equal entries are not always repeated. Records with an inconclusive call do not appear. A structure can be active in one record and inactive in another. Activity calls are given as the source filed them. Calls follow the shape of the dose curve; as a rule, active = well fitted curve in the direction sought with a large enough effect; inconclusive = small, poorly fitted or top-dose-only effect, or another doubt; inactive = no such curve, though single readings can be large; an effect the other way counts as inactive or inconclusive.

Key:
HaCat [1] = assay: Cytotoxic Profiling of Annotated Libraries Using Quantitative High-Throughput Screening (AID 1296008); settings: Five cell lines viability, CellTiter-Glo ATP luminescence, 48-72 h; max response: stronger effect = lower value; also: nearly all actives have a fitted effect of over 60% in size
How it was run: (§1)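 Cytotoxicity was measured as CellTiter-Glo ATP luminescence, read after 10 min at room temperature. Compound treatment of the cells lasted 48 or 72 hr at 37 degrees Celsius in a qHTS format.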

KB-3-1 = assay: as above; settings: Five cell lines viability, CellTiter-Glo ATP luminescence, 48-72 h; max response: stronger effect = lower value
How it was run: as §1

NIH3T3 [2] = assay: as above; settings: Five cell lines viability, CellTiter-Glo ATP luminescence, 48-72 h; max response: stronger effect = lower value
How it was run: as §1

HACAT [3] = assay: qHTS assay to identify novel small-molecules to repurpose for Merkel cell carcinoma treatment (AID 1296009); settings: MCC and control cell lines, CellTiter-Glo viability, 72 h; at 44.8 µM (top of the series) unless noted; also: nearly all actives have a fitted effect of over 60% in size; also: potency is read from the fitted curve at half-maximal effect
How it was run: (§2)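 Cell viability, measured as CellTiter-Glo luminescence, was normalized between DMSO and no-cell wells. The cells had been exposed to 8- or 11-point compound dilutions for 72 hr at 37 degree celsius.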

HEK293T [4] = assay: as above; settings: MCC and control cell lines, CellTiter-Glo viability, 72 h; at 44.8 µM (top of the series) unless noted
How it was run: as §2

MCC-13 = assay: as above; settings: MCC and control cell lines, CellTiter-Glo viability, 72 h; series mostly up to 46 µM
How it was run: as §2

MCC-26 = assay: as above; settings: MCC and control cell lines, CellTiter-Glo viability, 72 h; series mostly up to 46 µM
How it was run: as §2

MKL-1 = assay: as above; settings: MCC and control cell lines, CellTiter-Glo viability, 72 h; series mostly up to 46 µM
How it was run: as §2

MKL-2 = assay: as above; settings: MCC and control cell lines, CellTiter-Glo viability, 72 h; series mostly up to 46 µM
How it was run: as §2

UISO = assay: as above; settings: MCC and control cell lines, CellTiter-Glo viability, 72 h; series mostly up to 46 µM
How it was run: as §2

WaGa = assay: as above; settings: MCC and control cell lines, CellTiter-Glo viability, 72 h; series mostly up to 46 µM
How it was run: as §2

C33A = assay: Primary qHTS to identify gynecologic anti-cancer compounds using libraries of approved drugs and bioactive compounds (AID 1345084); settings: Gynecologic cancer cell panel viability, ATPlite luminescence, 48 h; series mostly up to 57.5 µM; also: nearly all actives have a fitted effect of over 55% in size
How it was run: (§3)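 In this quantitative HTS, cell killing is estimated from loss of ATP-dependent luciferase light. Cells see five compound concentrations over a 48 h exposure.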

CASKI = assay: as above; settings: Gynecologic cancer cell panel viability, ATPlite luminescence, 48 h; series mostly up to 57.5 µM
How it was run: as §3

Es-2 = assay: as above; settings: Gynecologic cancer cell panel viability, ATPlite luminescence, 48 h; series mostly up to 57.5 µM
How it was run: as §3

HeLa = assay: as above; settings: Gynecologic cancer cell panel viability, ATPlite luminescence, 48 h; series mostly up to 57.5 µM
How it was run: as §3

Hek293T [5] = assay: as above; settings: Gynecologic cancer cell panel viability, ATPlite luminescence, 48 h, control line for the selectivity index; series mostly up to 57.5 µM
How it was run: as §3

JEG-3 = assay: as above; settings: Gynecologic cancer cell panel viability, ATPlite luminescence, 48 h; series mostly up to 57.5 µM
How it was run: as §3

OV90 = assay: as above; settings: Gynecologic cancer cell panel viability, ATPlite luminescence, 48 h; series mostly up to 57.5 µM
How it was run: as §3

CAOV3 = assay: as above; settings: Gynecologic cancer cell panel viability, ATPlite luminescence, 48 h; series mostly up to 57.5 µM
How it was run: as §3

NIH3T3 [6] = assay: qHTS assay to identify novel small-molecules to repurpose for Merkel cell carcinoma treatment (AID 1296009); settings: MCC and control cell lines, CellTiter-Glo viability, 72 h; at 44.8 µM (top of the series) unless noted; also: nearly all actives have a fitted effect of over 60% in size; also: potency is read from the fitted curve at half-maximal effect
How it was run: as §2
% is scaled to controls: 0 for no effect and ±100 for the full control effect.

Cc1noc(NS(=O)(=O)c2ccc(N)cc2)c1C
inactive: max response (HaCat [1]) 1.98% | outcome (HaCat [1]) | max response (KB-3-1) -4.11% and 1.03% | outcome (KB-3-1) | max response (NIH3T3 [2]) -2.78% and -1.88% | outcome (HACAT [3]) | outcome (HEK293T [4]) | Potency (MCC-13) | Potency (MCC-26) | Potency (MKL-1) | Potency (MKL-2) | Potency (UISO) | Potency (WaGa) | Potency (C33A) | Potency (CASKI) | Potency (Es-2) | Potency (HeLa) | Potency (Hek293T [5]) | Potency (JEG-3) | Potency (OV90)

COc1cnc(NS(=O)(=O)c2ccc(N)cc2)nc1
inactive and 13.2 µM (active): Potency (WaGa)
inactive: max response (HaCat [1]) -7.96% | outcome (HaCat [1]) | max response (KB-3-1) 12.3% | outcome (KB-3-1) | max response (NIH3T3 [2]) -3.77% and 1.75% | outcome (HACAT [3]) | outcome (HEK293T [4]) | Potency (MCC-13) | Potency (MCC-26) | Potency (MKL-1) | Potency (MKL-2) | Potency (UISO) | Potency (C33A) | Potency (CAOV3) | Potency (CASKI) | Potency (Es-2) | Potency (HeLa) | Potency (Hek293T [5]) | Potency (JEG-3) | Potency (OV90)

Cn1c(=O)c2c(ncn2CC(O)CO)n(C)c1=O (stereo not given)
inactive: max response (HaCat [1]) 2.18% | outcome (HaCat [1]) | max response (KB-3-1) 3.89% | outcome (KB-3-1) | max response (NIH3T3 [2]) 2.82% and -0.547% | outcome (HACAT [3]) | Potency (MCC-13) | Potency (MCC-26) | Potency (MKL-1) | Potency (MKL-2) | Potency (UISO) | Potency (WaGa) | Potency (C33A) | Potency (CAOV3) | Potency (CASKI) | Potency (Es-2) | Potency (Hek293T [5]) | Potency (JEG-3) | Potency (OV90)

COc1ccc(-c2ccc3cc(C(=O)O)ccc3c2)cc1C12CC3CC(CC(C3)C1)C2
inactive: max response (HaCat [1]) -4.15% | outcome (HaCat [1]) | max response (KB-3-1) -1.55% | outcome (KB-3-1) | max response (NIH3T3 [2]) 4.1% | outcome (NIH3T3 [2]) | outcome (HACAT [3]) | Potency (MCC-13) | Potency (MKL-1) | Potency (MKL-2) | outcome (NIH3T3 [6]) | Potency (UISO) | Potency (WaGa) | Potency (C33A) | Potency (CAOV3) | Potency (CASKI) | Potency (Es-2) | Potency (Hek293T [5]) | Potency (JEG-3) | Potency (OV90)

CC(=O)[C@H]1CC[C@H]2[C@@H]3CC=C4C[C@@H](O)CC[C@]4(C)[C@H]3CC[C@]12C
inactive: max response (HaCat [1]) 2.2% | outcome (HaCat [1]) | max response (KB-3-1) -0.265% and 8.01% | max response (NIH3T3 [2]) 0.775% | outcome (NIH3T3 [2]) | outcome (HACAT [3]) | Potency (MCC-13) | Potency (MKL-1) | Potency (MKL-2) | outcome (NIH3T3 [6]) | Potency (UISO) | Potency (WaGa) | Potency (C33A) | Potency (CAOV3) | Potency (CASKI) | Potency (Es-2) | Potency (Hek293T [5]) | Potency (JEG-3) | Potency (OV90)

CC(C)(Sc1cc(C(C)(C)C)c(O)c(C(C)(C)C)c1)Sc1cc(C(C)(C)C)c(O)c(C(C)(C)C)c1
inactive: max response (HaCat [1]) 0.994% | outcome (HaCat [1]) | max response (KB-3-1) -10.8% and 4.75% | max response (NIH3T3 [2]) 1.18% | outcome (NIH3T3 [2]) | outcome (HACAT [3]) | outcome (HEK293T [4]) | Potency (MCC-13) | Potency (MCC-26) | Potency (MKL-1) | Potency (MKL-2) | outcome (NIH3T3 [6]) | Potency (UISO) | Potency (WaGa) | Potency (C33A) | Potency (CAOV3) | Potency (CASKI) | Potency (Es-2) | Potency (HeLa) | Potency (Hek293T [5]) | Potency (JEG-3) | Potency (OV90)

Cc1ccnc2c1NC(=O)c1cccnc1N2C1CC1
inactive: max response (HaCat [1]) -1.71% | outcome (HaCat [1]) | max response (KB-3-1) 17.8% | outcome (KB-3-1) | max response (NIH3T3 [2]) -5.8% and 2.37% | outcome (HACAT [3]) | Potency (MCC-13) | Potency (MCC-26) | Potency (MKL-1) | Potency (MKL-2) | Potency (UISO) | Potency (WaGa) | Potency (C33A) | Potency (CAOV3) | Potency (CASKI) | Potency (Es-2) | Potency (HeLa) | Potency (Hek293T [5]) | Potency (JEG-3) | Potency (OV90)

O=C(N[C@H](CO)[C@H](O)c1ccc([N+](=O)[O-])cc1)C(Cl)Cl
inactive: max response (HaCat [1]) -14.6% and -20.9% | max response (KB-3-1) -16.7% | outcome (KB-3-1) | max response (NIH3T3 [2]) 4.84% and -8.61% | outcome (HEK293T [4]) | Potency (MCC-13) | Potency (MCC-26) | Potency (MKL-1) | Potency (MKL-2) | Potency (UISO) | Potency (WaGa) | Potency (C33A) | Potency (CASKI) | Potency (Es-2) | Potency (HeLa) | Potency (Hek293T [5]) | Potency (JEG-3)

COc1ccccc1OCC(O)COC(N)=O (stereo not given)
inactive: max response (HaCat [1]) -15.7% | outcome (HaCat [1]) | max response (KB-3-1) 5.86% and 1.39% | max response (NIH3T3 [2]) 4.42% and 1.69% | outcome (HACAT [3]) | outcome (HEK293T [4]) | Potency (MCC-13) | Potency (MCC-26) | Potency (MKL-1) | Potency (MKL-2) | Potency (UISO) | Potency (WaGa) | Potency (C33A) | Potency (CAOV3) | Potency (CASKI) | Potency (Es-2) | Potency (Hek293T [5]) | Potency (JEG-3) | Potency (OV90)

Cc1cc(NS(=O)(=O)c2ccc(N)cc2)no1
inactive: outcome (HaCat [1]) | max response (KB-3-1) -10.1% | outcome (KB-3-1) | max response (NIH3T3 [2]) -3.95% | outcome (NIH3T3 [2]) | outcome (HACAT [3]) | Potency (MCC-13) | Potency (MCC-26) | Potency (MKL-1) | Potency (MKL-2) | outcome (NIH3T3 [6]) | Potency (UISO) | Potency (WaGa) | Potency (CAOV3) | Potency (CASKI) | Potency (Es-2) | Potency (HeLa) | Potency (Hek293T [5]) | Potency (JEG-3) | Potency (OV90)

CO[C@@H]1[C@@H](OC(N)=O)[C@@H](O)[C@H](Oc2ccc3c(O)c(NC(=O)c4ccc(O)c(CC=C(C)C)c4)c(=O)oc3c2C)OC1(C)C
inactive: max response (HaCat [1]) 0.197% | outcome (HaCat [1]) | max response (KB-3-1) -7.22% and 9.2% | max response (NIH3T3 [2]) -2.07% and -24% | outcome (HACAT [3]) | outcome (HEK293T [4]) | Potency (MCC-13) | Potency (MKL-1) | Potency (MKL-2) | Potency (UISO) | Potency (WaGa) | Potency (C33A) | Potency (CAOV3) | Potency (CASKI) | Potency (HeLa) | Potency (Hek293T [5]) | Potency (JEG-3) | Potency (OV90)
